3 compounds from PubChem BioAssay AID651822 (The Scripps Research Institute Molecular Screening Center, 2012) can be followed below.

The campaign covered roughly 2,300 compounds. About 970 (42%) were called active. Rule as the data show it: active = inhibition above about 4.5%; inactive = the rest. So high a share suggests a set chosen from earlier hits. These entries were drawn from the full list.

The test relates to Methionine sulfoxide reductase A (Bos taurus). As to the kind of experiment: methionine sulfoxide reductase A inhibition – biochemical, absorbance, bovine, HTS, confirmation (AID 651822).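 Also: coupled to thioredoxin reductase with NADPH and selenocystamine and DMSO as substrate; 0% = vehicle only and 100% = full effect of reference inhibitor.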 As to conditions: purified bovine MsrA, absorbance read-out; at 15.5 µM; hits give high values.
For `CCCCC(=O)N/N=C/c1c(O)n(CC)c(=S)n(CC)c1=O`, the inhibition was 6.08% (active).

In the case of `COc1ccc(C(=O)C2CCCN(Cc3ccc(C)s3)C2)cc1OC` (stereo not drawn), the inhibition was -0.82% (inactive). With `CCOc1ccc(-c2cc(C)[n+](CCN(CC)CC)c(-c3ccc(OCC)cc3)c2)cc1` the figure was 3.69% (inactive).

A word on the inhibition: it is the drop in the measured response relative to a control, in per cent.
